Assay outcomes (PubChem)
Rab9 prom act = activators of Rab9 promoter; Potency, µM (series often up to 9.22 µM), inactives show top-dose activation, negative = inhibition, actives largely listed as activators; hit rate 2.8% among 320,000; Huh7 Rab9 promoter-luciferase reporter, luminescence, 24 h; further: % of control where 0% means no effect; nearly all actives have a fitted effect of over 60% in size
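Luciferase signal after 10 min detection reagent at ambient indicates Rab9 promoter upregulation; stably transfected Huh7 cells were treated 24 h with compound in DMSO at 37 °C, 5% CO2.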
NPC1 promoter act = activates the NPC1 promoter. Potency, µM (doses to about 9.22 µM), without a hit: top-dose activation, actives largely listed as activators. AID 485313. hit rate 2.4% among 320,000. Huh7 NPC1 promoter luciferase reporter, 24 h; further: % of control where 0% means no effect; nearly all actives have a fitted effect of over 60% in size
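Huh7 cells stably carrying NPC1 promoter–luciferase, plated in Opti-MEM with 10% FBS for 2 h, were exposed to compound in DMSO for 24 h at 37 °C; luciferase reagent was added for 10 min and luminescence read.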
SMN2 splice up = enhancers of SMN2 splice variant expression. HEK293 SMN2-luciferase splicing reporter, luminescence, 30-36 h. Potency, µM (top dose mostly 46.1 µM), inactives show top-dose activity change, positive = activation, actives largely listed as activators. hit rate 2.8% among 210,000. AID 1458; further: % of control where 0% means no effect; nearly all actives have a fitted effect of over 55% in size
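HEK293 cells carry an SMN2 minigene-luciferase reporter in which exon 7 inclusion puts luciferase in frame. Cells were seeded at 2000 cells/well, attached for 10-12 hours, then exposed to compounds for 30-36 hours at 37C before ONE-Glo luminescence.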
FLuc counter = counter-screen for miR-21 project: firefly luciferase inhibitors or activators | purified FLuc, Km substrates, luminescence inhibition | Potency, µM (series often up to 57.5 µM), without a hit: at the top dose activity change, negative = inhibition, hits mostly inhibitors | hit rate 6.9% among 360,000;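 further: plate controls were vehicle for no effect and reference inhibitor for full effect; nearly all actives have a fitted effect of over 55% in size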
Target sequence (P08659 whole entry, looked up): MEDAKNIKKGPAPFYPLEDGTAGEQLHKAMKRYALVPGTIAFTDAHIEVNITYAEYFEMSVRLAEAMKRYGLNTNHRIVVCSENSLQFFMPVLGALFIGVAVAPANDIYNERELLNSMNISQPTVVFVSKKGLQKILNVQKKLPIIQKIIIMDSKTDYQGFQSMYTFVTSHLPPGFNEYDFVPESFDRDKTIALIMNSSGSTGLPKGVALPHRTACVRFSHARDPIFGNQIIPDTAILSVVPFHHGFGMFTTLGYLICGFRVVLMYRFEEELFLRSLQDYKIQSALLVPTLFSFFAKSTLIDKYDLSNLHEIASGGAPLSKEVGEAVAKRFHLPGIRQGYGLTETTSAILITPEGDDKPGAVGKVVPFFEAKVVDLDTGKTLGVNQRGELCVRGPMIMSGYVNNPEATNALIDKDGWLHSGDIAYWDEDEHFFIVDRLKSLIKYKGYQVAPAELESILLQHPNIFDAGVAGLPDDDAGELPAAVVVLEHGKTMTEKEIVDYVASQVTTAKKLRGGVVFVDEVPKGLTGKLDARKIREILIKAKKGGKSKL
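Purified P. pyralis luciferase (10nM final) with 10uM D-luciferin and 10uM ATP (Km levels) in 50mM Tris acetate pH 7.5, 10mM Mg acetate, 0.01% Tween-20, 0.05% BSA; qHTS 6-point titration, ~60 µM downward; luminescence read.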
ELG1 genotox = inducers of genotoxicity in HEK293T ELG1-luciferase cells. HEK293T ELG1-luciferase reporter, luminescence, 16 h. Potency, µM (series often up to 46 µM), without a hit: top-dose activity change, positive = activation, hits mostly activators. hit rate 1.3% among 330,000; further: % of control where 0% means no effect; nearly all actives have a fitted effect of over 60% in size
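Luminescence read-out: rising ELG1-luciferase signal, reflecting elevated ELG1 protein under genetic stress, flags genotoxic compounds. Cells were treated for 16 hr at 37 °C before ONE-Glo detection.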
* marks the source's active call; other numbers are inactive results; ? = inconclusive; . = no result shown; [ ] = dose if it differs, or a comment. A selection: hits, their analogues and other compounds. The true share with any hit is near 7.4%. The call rests on the fitted dose curve; in most records, active means well fitted curve in the direction sought with a large enough effect; inconclusive means small, poorly fitted or top-dose-only effect, or another doubt; inactive means no such curve, though single readings can be large; an effect the other way counts as inactive or inconclusive. Potency means the concentration at half of the fitted maximal effect.

SMILES	Rab9 prom act	NPC1 promoter act	SMN2 splice up	FLuc counter	ELG1 genotox
COc1ccccc1C(=O)NNC(=O)c1ccc(Br)o1	20.1%	?	.	16.9µM*	?
CC(C)OC(=O)c1cccc(C(=O)Oc2ccc(Br)cc2)n1	-4.6%	-3.9%	1.2%	9.53µM*	0.1%
O=C(c1ccc(-c2ccccc2)cc1)c1ccccc1C(=O)N1CCOCC1	-0.9%	-1.8%	.	?	-4.2%
CC(Oc1ccccc1)C(=O)OCC(=O)Nc1sccc1C(N)=O (stereo not drawn)	2.0%	-4.3%	.	-1.2%	-0.3%
C=CCNc1nc2c(c(=O)n(C)c(=O)n2C)n1Cc1ccc(F)cc1	-28.0%	-10.9%	-86.3%	0.3%	20.6µM*
Cc1ccc(C(=O)Nc2ccc(S(=O)(=O)NC3=NCCCCC3)cc2)c(C)c1	-1.2%	-0.8%	.	12µM*	-1.0%
CCCCC#Cc1ccc2c(c1)COc1c3ccccc3nn1-2	7.08µM*	0.355µM*	.	2.69µM*	?
O=C(Nc1ccc2nc(-c3ccco3)[nH]c2c1)c1ccco1	?	?	23.7%	7.57µM*	16.4µM*
CCn1c(-c2ccc(N(C)C)cc2)nc2ccccc21	?	?	12.6µM*	0.849µM*	1.6%
O=C(Nc1ccc(Br)cc1)c1cnn2c1NC(=C1CC1)C=C2C(F)F	.	.	.	1.0%	.
CCn1c(C)nc2cc(C(=O)N/N=C/c3ccccc3C)ccc21	1.12µM*	1.78µM*	15.8µM*	10.7µM*	?
COC(=O)[C@H](Cc1ccccc1)NC(=O)c1ccc2ccccc2n1	2.0%	0.2%	.	6.75µM*	3.4%
Cc1ccc(OCC(=O)Nc2cccc(-c3nnc(-c4ccccc4)o3)c2)cc1	?	?	25.1µM*	?	2.3%
O=C(Nc1ccc(S(=O)(=O)N2CCCCC2)cc1)c1ccc(F)cc1	-8.1%	-0.7%	.	-1.1%	-15.8%
COC(=O)c1ccc(C(NC(=O)OCc2ccccc2)/C(C)=C/[C@@H](C)C(=O)NCc2cc(F)cc(F)c2)cc1 (stereo partly drawn)	.	.	-7.7%	.	.
CC(C)C(NC(=O)c1ccccc1NC(=O)c1ccccc1)C(=O)NNC(=O)c1ccncc1 (stereo not drawn)	-0.5%	-0.6%	.	?	5.5%
Cc1ccc(NC(=O)c2ccc3c(c2)OCCO3)cc1	0.1µM*	0.316µM*	0.708µM*	0.536µM*	?
Cc1cccc(C)c1OCC(=O)Nc1cccc(-c2nnc(-c3ccccc3)o2)c1	6.1%	2.6%	.	?	-7.1%
CSc1ncccc1C(=O)NCCc1ccc(S(N)(=O)=O)cc1	-1.3%	-0.9%	.	1.6%	1.3%
Cc1ccc2nc(NC(=O)COC(=O)c3ccccn3)sc2c1	?	?	?	15.1µM*	0.0%
Cc1ccc(C(=O)NCC(c2ccc3c(c2)OCO3)N2CCOCC2)cc1C (stereo not drawn)	.	.	.	-6.0%	.
CCOC(=O)C1CCCN(S(=O)(=O)c2cnc(Cl)c(Br)c2)C1 (stereo not drawn)	-6.0%	-8.6%	.	1.5%	-0.5%[9.26 µM]
C/C(CCC(C)C)=N\Nc1cc(C)c2ccccc2n1	4.1%	-9.1%	2.1%	12µM*	-0.7%
O=C1NC(=O)/C(=C\c2ccc(OCc3cccc(C(=O)O)c3)c(Cl)c2)N1	2.24µM*	?	11.2µM*	0.601µM*	-3.4%
CC(C)c1ccc(OCC(=O)N2CCCCCC2)c(Br)c1	2.82µM*	?	25.1%	21.3µM*	?
SMILES	Rab9 prom act	NPC1 promoter act	SMN2 splice up	FLuc counter	ELG1 genotox
COc1cccc(NC(=O)c2ccccc2C(F)(F)F)c1	3.9%	-5.5%	10.3%	-0.4%	-0.6%
CCOC(=O)c1[nH]c2ccc(F)cc2c1NC(=O)c1cc(OC)c(OC)c(OC)c1	8.1%	-0.2%	22.4µM*	1.0%	0.7%
CCCCNC(=O)CNC(=O)c1nn(-c2ccc(OC)c(Cl)c2)c(=O)c2ccccc12	-1.9%	-0.1%	.	-0.3%	4.3%
COc1ccccc1N/N=C/c1c(CO)cnc(C)c1O	-6.1%	-2.8%	-11.6%	13.5µM*	8.2%
Cc1cc(NC(=O)Cc2ccsc2)ccc1Br	23.0%	21.8%	.	16.9µM*	2.1%
CCOc1ccc(/C=C/C(=O)c2c(O)c3ccccc3oc2=O)cc1	15.2%	-0.9%	-22.5%	10.7µM*	0.5%
CC(=O)NCCC(=O)Nc1nc(-c2ccc3ccccc3c2)cs1	5.8%	-1.0%	.	?	?
COC(=O)C1CCN(c2csc3ccc(Cl)cc3c2=O)CC1	.	.	.	7.57µM*	.
O=C(NCc1nc2ccccc2[nH]1)C1=C[C@H](C2CC2)C[C@H](OCc2ccc(CO)cc2)O1	6.1%	-5.3%	.	-0.4%	3.4%
CN1CCN(C(=O)c2ccc(-c3cccs3)s2)CC1	2.24µM*	1.78µM*	.	10.7µM*	?
CCc1ccc(/C=N/n2c(C)cc(C)c(C#N)c2=O)cc1	0.2%	-2.5%	13.0%	-10.2%	5.0%
Cc1cc(=O)[nH]c(SCC(=O)Nc2ncc(S(=O)(=O)c3ccc([N+](=O)[O-])cc3)s2)n1	-2.8%	-0.8%	.	?	0.2%
COc1ccc(-c2nc(-c3ccccc3)oc2NC(C)C)cc1	.	.	-8.6%	.	.
CCC(=O)Nc1cccc(-c2cn3ccccc3n2)c1	?	?	?	10.7µM*	12.0%
CN1CCN(c2ccc(NC(=O)c3ccc(-c4ccc(Br)cc4)o3)cc2)CC1	6.3%	0.9%	-63.0%	?	-2.4%
COC(=O)[C@@H]1CCCN1C(=O)CCc1nnc(CCC2CCCCC2)o1	?	28.5%	?	19µM*	?
CCCn1cnc2cc(NC(=O)c3cccs3)ccc21	2.82µM*	?	15.8µM*	10.7µM*	12.5%
Cc1ccc(OCC(=O)Nc2cc(NC(=O)COc3ccc(C)c(C)c3)cc(C(=O)O)c2)cc1C	0.6%	-6.9%	.	?	10.2%
CC(C)c1ccc(S(=O)(=O)Nc2ccc3c(c2)OCO3)cc1	.	.	.	.	0.1%
CC1Sc2ccc(S(=O)(=O)CCC(=O)N3CCc4ccccc43)cc2NC1=O (stereo not drawn)	-6.7%	-2.2%	.	-1.1%	-5.9%
CCOC(=O)c1c(C)oc2c1c(C=NCc1ccccn1)c(O)c1ccccc12	-5.5%	-4.2%	-66.1%	?	-22.5%
Cc1ccc(N=Cc2c(O)c3ccccc3oc2=O)c(C)c1	1.3%	-2.6%	.	0.213µM*	4.1%
COc1ccc(/C=C2\SC(=S)N(CCC(=O)Nc3ccccc3C(=O)O)C2=O)cc1	-0.5%	-4.7%	.	21.3µM*	-2.1%
CC(C)CC(=O)NC1(C(F)(F)F)C(=O)Nc2c1c(=O)[nH]c(=O)n2-c1ccccc1 (stereo not drawn)	.	.	?	2.8%	.
CCOc1ccc(-c2cc(C(=O)NCCCn3ccnc3)c3cc(Br)ccc3n2)cc1	-1.8%	0.9%	.	5.36µM*	5.9%
N/C(Cn1cncn1)=N\OC(=O)c1ccc(Cl)cc1	1.9%	-2.7%	-1.7%	4.0%	4.0%
CSc1nc(N)c(C(=O)Nc2ccc([N+](=O)[O-])cc2)s1	12.6%	18.6%	.	-14.8%	7.7%
COc1cccc2cc(-c3ccnc(=S)[nH]3)oc12	4.3%	4.5%	11.2µM*	-18.5%	3.4%
